Assay results published in PubChem BioAssay.
A number with no mark means an inactive call. The rule behind the calls is not given here.

Target: Pantothenate synthetase (Mycobacterium tuberculosis (strain ATCC 25618 / H37Rv)) (UniProt P9WIL5)
Assay: Coupled enzyme confirmation of inhibitors against recombinant Mtb PanC (AID 375);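 note: 0% = full reaction with vehicle and 100% = no enzyme background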
Settings: coupled enzyme assay; at 10 µM, active compounds read high

Sequence of Pantothenate synthetase (Mycobacterium tuberculosis (strain ATCC 25618 / H37Rv)) (P9WIL5 whole entry, looked up): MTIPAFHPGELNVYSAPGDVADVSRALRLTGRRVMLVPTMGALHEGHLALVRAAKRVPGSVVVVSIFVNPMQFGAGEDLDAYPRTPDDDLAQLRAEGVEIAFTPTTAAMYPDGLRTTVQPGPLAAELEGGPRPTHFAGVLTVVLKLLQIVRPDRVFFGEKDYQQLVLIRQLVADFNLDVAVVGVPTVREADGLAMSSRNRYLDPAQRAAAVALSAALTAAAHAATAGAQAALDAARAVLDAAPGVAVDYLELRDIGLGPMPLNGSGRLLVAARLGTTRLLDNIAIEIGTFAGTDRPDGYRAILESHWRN

| SMILES | inhibition |
| --- | --- |
| CCc1ccc(CNCc2cccnc2)cc1 | 0% |
| O=C(NCCSc1c[nH]c2ccccc12)c1ccc(Br)o1 | 1% |
| COc1ccc2[nH]c(=O)c(CN(C(=O)c3cccnc3)c3ccccc3OC)cc2c1 | 1% |
| CCCc1ccc(S(=O)(=O)NCCc2ccncc2)cc1 | 0% |
| N#CC1=C(SCC(=O)c2cc3ccccc3oc2=O)NC(=O)C(C#N)C12CCCC2 (centres undefined) | 0% |
| c1ccc(-n2cnc3cc(NCc4ccccn4)ccc32)cc1 | 0% |
| CC(C)[C@H](NC(=O)OC(C)(C)C)c1nnc(SCc2cccc(F)c2)o1 | 1% |
| CCOC(=O)C1=C(C)N=c2s/c(=C\c3cccn3C)c(=O)n2C1c1cccc(OC)c1OC (centres undefined) | 0% |
| CN1C(=O)C2(NCCc3c2[nH]c2ccccc32)c2ccccc21 (centres undefined) | 1% |
| COc1ccccc1OCc1ccc(C(=O)Nc2ccncc2)o1 | 2% |
| COc1cc(NC(=O)C2CC(c3cccc(OC)c3OC)=NO2)cc(OC)c1OC (centres undefined) | 0% |
| Nc1nnc(SCC(=O)N2CCc3ccccc32)n1-c1ccccc1 | 1% |
| O=C(NC1=NCCS1)c1ccc2c(c1)C(=O)N(Cc1ccco1)C2=O | 0% |
| O=S1(=O)CC(N2CCOCC2)c2ccccc21 (centres undefined) | 0% |
| CCCn1c(SCC(=O)N2CCc3ccccc3C2)nc2c1c(=O)n(C)c(=O)n2C | 1% |
| [O-][n+]1onc2c1CCc1nnc(-c3ccccc3)cc1-2 | 0% |
| CC(Oc1ccc(Cl)cc1Cl)c1nc(-c2ccc(NC(=O)c3cccnc3)cc2)no1 (centres undefined) | 3% |
| Cc1cc(NC(=O)COc2ncnc3sc(C)c(C)c23)no1 | 0% |
| CCOC(=O)c1cc2c(=O)n3ccccc3nc2n(CC(C)C)c1=NC(=O)c1ccco1 | 0% |
| COc1ccc(OC)c(C2=NOC(C(=O)Nc3c(C)n(C)n(-c4ccccc4)c3=O)C2)c1 (centres undefined) | 2% |

| SMILES | inhibition |
| --- | --- |
| O=C(Cn1c(NCCO)nc2ccccc21)c1ccccc1 | 6% |
| COc1ccccc1C(=O)Nc1ccc(S(=O)(=O)N2CCCC2)cc1 | 4% |
| CCOC(=O)c1c(NC(=O)OC)sc2c1CCC2 | 0% |
| CCOC(=O)c1cc(C(C)(C)C)oc1CN | 0% |
| COc1ccc(-c2nnc(SCC#N)o2)cc1 | 0% |
| COCCn1c(CN2CCN(c3ccccc3F)CC2)nc2c1c(=O)n(C)c(=O)n2C | 6% |
| CC(C)C(=O)Nc1ccc(-c2nc3cccnc3o2)cc1 | 2% |
| Cn1nc(CC(=O)Nc2ccc(N3CCN(C(=O)OC(C)(C)C)CC3)cc2)c2ccccc2c1=O | 0% |
| CCCSc1nc2c(c(=O)[nH]c(=O)n2C)n1CCc1ccccc1 | 5% |
| COc1cccc2c1C(=O)c1c(O)c3c(c(O)c1C2=O)C[C@@](O)(C(=O)CO)C[C@@H]3O[C@H]1C[C@H](N)[C@H](O)[C@H](C)O1 | 5% |
| Cc1ccc(-c2nnn(CC(=O)N(CC(=O)NC3CCCCC3)c3cnc4ccccc4c3)n2)o1 | 8% |
| CCOC(=O)Cc1csc(/C(=N/O)C(N)=O)n1 | 3% |
| O=C(Nc1ccc2oc(-c3ccncc3)nc2c1)c1cccs1 | 0% |
| CC(=O)Nc1sc2c(c1C#N)CCCCC2 | 7% |
| CCCn1c(=O)c(C(=O)NCc2ccccn2)c(O)c2ccccc21 | 0% |
| CCCCCCC1/C(=N/O)CCC1C(=O)OC (centres undefined) | 0% |
| CCN(CC)C(=O)COc1ccc2oc(C)c(C(=O)OC(C)C)c2c1 | 4% |
| CCOC(=O)c1sc(NC(=O)COC(=O)Cn2cnc3ccccc32)c(C(=O)OCC)c1C | 3% |
| O=c1cc(CSc2nnnn2-c2ccccc2)nc2scc(-c3ccccc3)n12 | 3% |
